# Screens as filed in PubChem.
# A selection: hits, their analogues and other compounds. The true share with any hit is near 8.1%.
# Epigenetic derep = regulators of epigenetic silencing causing reporter derepression in mouse cells; murine LDR cells, GFP reporter derepression, 30 h; Potency, µM (series often up to 53.9 µM), for the others: at the top dose GFP activation, usual class: activators; 280,000 tested, 0.2% active; further: % of control where 0% means no effect; nearly all actives have a fitted effect of over 60% in size
#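 Murine LDR cells carrying a silenced, genomically integrated CMV-driven GFP reporter were exposed to compound for 30 hours at 37 C. After PBS washes, GFP-positive cells (20–120 um objects) were counted by laser-scanning microplate cytometry.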
# Gal4-VP16 FLuc = inhibits Gal4-VP16 luciferase reporter, ROR gamma counter-screen. Drosophila S2 Gal4-VP16 UAS-luciferase, luminescence, 20 h. Potency, µM (top dose mostly 53.6 µM), inactives show top-dose activity, negative = inhibition, hits mostly inhibitors. 310,000 tested, 3.5% active. AID 2546;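 further: Gal4-VP16 expression switched on by copper sulfate through the metallothionein promoter; on the % scale 0 is the no-effect control and ±100 the full control effect; nearly all actives have a fitted effect of over 50% in size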
# RORgamma inh = inhibitors of mouse ROR gamma transcriptional activity; Drosophila S2 Gal4-RORgamma UAS-luciferase reporter, 20 h; Potency, µM (titrated, usually from 53.6 µM), without a hit: top-dose activity change, negative = inhibition, hits mostly inhibitors; AID 2551; 310,000 tested, 5.4% active; P51450; further: on the % scale 0 is the no-effect control and ±100 the full control effect; nearly all actives have a fitted effect of over 60% in size
# Target sequence (P51450 whole entry, looked up, the tested form may be a part): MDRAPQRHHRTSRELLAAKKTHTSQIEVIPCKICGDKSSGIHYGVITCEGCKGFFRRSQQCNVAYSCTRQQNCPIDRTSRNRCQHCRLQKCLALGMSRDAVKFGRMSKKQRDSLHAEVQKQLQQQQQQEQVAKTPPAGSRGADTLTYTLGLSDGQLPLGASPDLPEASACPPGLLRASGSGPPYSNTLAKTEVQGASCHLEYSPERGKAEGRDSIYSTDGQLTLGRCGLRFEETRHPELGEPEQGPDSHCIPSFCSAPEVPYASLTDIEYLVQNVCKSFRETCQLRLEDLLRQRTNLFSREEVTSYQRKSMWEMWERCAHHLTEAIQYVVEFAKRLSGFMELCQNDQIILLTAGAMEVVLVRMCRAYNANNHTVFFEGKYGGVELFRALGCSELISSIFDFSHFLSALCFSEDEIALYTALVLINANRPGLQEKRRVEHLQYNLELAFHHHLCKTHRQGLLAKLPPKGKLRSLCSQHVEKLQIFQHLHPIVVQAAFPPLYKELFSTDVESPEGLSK
#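 Drosophila Schneider cells stably carrying a metallothionein-driven Gal4 DBD–ROR gamma fusion and a UAS-Photinus luciferase reporter were exposed to compound for 1 hr, then induced with copper sulfate (700 uM final) for 20 hr at ambient temperature before luminescence reading.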
# Sfp inh = inhibitors of Bacillus subtilis Sfp phosphopantetheinyl transferase. Q9F4F7. Biochemical Sfp PPTase activity, qHTS. Potency, µM, for the others: largest response in the series, negative = inhibition, usual class: inhibitors. 310,000 tested, 3.5% active. AID 1490;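 further: the enzyme is Sfp with the accession as filed and its product quenches rhodamine fluorescence; 0% = enzyme reaction without inhibitor and -100% = no enzyme wells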
#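 Sfp 15 nM + cpd, 15 min RT; start w/ rhodamine-CoA 5 uM, BHQ-2-YbbR 12.5 uM (final); 50 mM Hepes pH 7.6, 10 mM MgCl2, 0.01% NP-40, 0.01% BSA; read 525/598 nm at 0 and 30 min.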
# ClpP mod = qHTS Assay for Activators of ClpP. purified B. subtilis ClpP, FRET peptide cleavage, 20 min. Potency, µM (top dose mostly 57.5 µM), for inactives: top-dose activity change, negative = active. 340,000 tested, 1.9% active. AID 651965, 2013; active means well fitted falling curve with a large enough effect; inconclusive means small, poorly fitted or top-dose-only effect; inactive means no such curve, though single readings can be large or run the other way; further: the source files actives as falling curves though it sought activators and does not explain the sign; nearly all actives have a fitted effect of over 65% in size
# Target sequence (P80244 whole entry, looked up): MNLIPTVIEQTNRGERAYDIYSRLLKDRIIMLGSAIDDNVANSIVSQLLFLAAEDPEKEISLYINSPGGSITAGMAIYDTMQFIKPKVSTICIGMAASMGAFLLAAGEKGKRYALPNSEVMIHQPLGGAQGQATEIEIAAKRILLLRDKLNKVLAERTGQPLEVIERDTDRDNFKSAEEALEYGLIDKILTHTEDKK
#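 FRET quenching reversal measured ClpP activation: 10 microg/mL B. subtilis ClpP at pH 8 with the FRET-FV decapeptide, read at 430 nm after 320 nm excitation. The 20-min minus 0-min signal was scaled between DMSO/no-enzyme wells and ADEP (5.8 microM final).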
# PINK1 modulator = modulators of PINK1 expression | PINK1 immunofluorescence, high-content cytometry, 24 h | 410,000 tested, 0.2% active | AID 624263 | Potency, µM (doses to about 76.6 µM), for inactives: at the highest dose activation (PINK1 increase), hits mostly activators; active means well fitted activation curve with a large enough effect; inconclusive means small, poorly fitted or top-dose-only effect; cell line not stated here; further: % of control where 0% means no effect; nearly all actives have a fitted effect of over 65% in size
#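 PINK1 protein, normally rapidly degraded, was detected by immunofluorescence after 24 hour compound treatment of a stable cell line. Titration data (5 concentrations) came from laser-scanning cytometry, with CCCP-treated wells as controls.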
# * = called active by the depositor; ? = inconclusive; . = no result given; [ ] = another dose, or the depositor's remark. Unless noted, the call rests on the fitted dose curve; in most records, active means well fitted curve in the direction sought with a large enough effect; inconclusive means small, poorly fitted or top-dose-only effect, or another doubt; inactive means no such curve, though single readings can be large; an effect the other way counts as inactive or inconclusive. Potency means the concentration at half of the fitted maximal effect.
SMILES,Epigenetic derep,Gal4-VP16 FLuc,RORgamma inh,Sfp inh,ClpP mod,PINK1 modulator
COc1ccccc1C1=Nn2c(nnc2-c2ccccc2C)SC1,.,-12%,?,-11%,.,.
CCCCn1c(-c2nonc2N)nc2ccccc21,-1%,-12%,?,15%,-3%,1%
O=C(CCl)c1cc2c3c(c1)CC(=O)N3CCC2,.,3.5µM*,2µM*,-1%,-2%,-1%
Cc1ccc2[nH]c(=S)cc(C)c2c1,0%,?,16µM*,?,-3%,-2%
CCCn1c(N/N=C(C)\C=C\c2ccccc2)nc2c1c(=O)[nH]c(=O)n2C,3%,-11%,-39%,40µM*,.,.
COc1ccc(NC(=O)CC2C(=O)N(c3ccc(Cl)cc3)C(=S)N2NC(=O)c2cccc(F)c2)cc1 (stereo not drawn),0%,18µM*,10µM*,-7%,2%,?
CCOc1ccc(CN(C)C(=O)c2ccc3ccccc3n2)cc1,.,19%,14%,11%,.,0%
Cc1c(Cl)cccc1NC(=O)CCS(=O)(=O)c1ccc2c(c1)CC(=O)N2C,4%,.,.,.,-4%,3%
CCC12CN3CC(C)(CN(C1)C3c1c(C)n(C)c3ccccc13)C2=O (stereo not drawn),2%,.,.,.,0%,0%
CC(C)(C)c1ccccc1OCC(=O)Nc1ncn[nH]1,-2%,?,11µM*,1%,4%,0%
CC1CCC/C(=C\Nc2ccc(O)cc2)C1=O (stereo not drawn),-1%,-3%,-3%,45µM*,0%,-2%
COc1ccc(OCC(=O)Nc2ccccc2N2CCCCC2)cc1,.,-7%,?,?,0%,6%
Cn1nc([N+](=O)[O-])c(C(C#N)c2ccccn2)c(Cl)c1=O (stereo not drawn),7%,?,10µM*,-5%,-2%,2%
COC(=O)C1=C(C)NC(C)=C(C(=O)OC)C1c1ccc(-c2cccc(Cl)c2Cl)o1,1%,-4%,25%,?,25µM*,17%
CC1CCCCC1NC(=S)Nc1cccc(S(=O)(=O)N(C)C)c1 (stereo not drawn),0%,5%[10 µM],?,0%,.,0%
CN(C)CCCN=Cc1c(O)n(Cc2ccccc2)c(=O)c2ccccc12,-1%,2%,-20%,-7%,25µM*,1%
O=C(NC(=S)Nc1ccccc1N1CCCC1)c1ccc([N+](=O)[O-])cc1,3%,0.11µM*,0.05µM*,?,1%,-2%
c1ccc(-c2nc(NCC3CCCO3)c3ccccc3n2)nc1 (stereo not drawn),1%,7.1µM*,1.6µM*,?,-2%,.
O=S(=O)(NNc1ccc(Cl)nn1)c1ccc(F)cc1,3%,?,14µM*,13µM*,0%,0%
Cc1csc(NC(=O)c2ccc(Br)s2)n1,.,?,10µM*,3%,.,6%
CSCC[C@H](NC(=O)[C@H](CCCNC(=N)N)NC(=O)[C@H](Cc1ccc(O)cc1)NC(=O)[C@@H]1CCCN1C(=O)CNC(=O)[C@H](CCC(=O)O)NC(=O)[C@H](CC(=O)O)NC(=O)[C@H](CCCCN)NC(=O)[C@H](CCCCN)NC(=O)[C@H](CCC(=O)O)NC(=O)[C@H](C)N)C(=O)N[C@@H](CCC(=O)O)C(=O)N[C@@H](Cc1cnc[nH]1)C(=O)N[C@@H](Cc1ccccc1)C(=O)N[C@@H](CCCNC(=N)N)C(=O)N[C@@H](Cc1c[nH]c2ccccc12)C(=O)NCC(=O)N[C@@H](CO)C(=O)N1CCC[C@H]1C(=O)N1CCC[C@H]1C(=O)N[C@@H](CCCCN)C(=O)N[C@@H](CC(=O)O)C(=O)O,.,5%,10%,8%,.,.
O=C(Nc1cccc(C(F)(F)F)c1)c1cc(-c2ccc(Cl)s2)nc2ccccc12,-1%,.,.,.,4%,-1%
COc1cccc(CN2CCC3(CCC(CNC(=O)c4ccco4)O3)CC2)c1OC (stereo not drawn),.,.,.,.,.,-1%
N#CCC(=O)NNC(=S)NC(=O)C(c1ccccc1)c1ccccc1,1%,-7%,-8%,6%,.,3%
S=c1[nH]nc(-c2ccncc2)n1/N=C/c1cccc2ccccc12,0%,-9%,-10%,-6%,.,.
SMILES,Epigenetic derep,Gal4-VP16 FLuc,RORgamma inh,Sfp inh,ClpP mod,PINK1 modulator
Cc1ccc(C)c(CSc2nnc3[nH]c(=O)cc(-c4ccccc4)n23)c1,7%,.,.,.,-20%,2%
CCOC(=O)c1nnc(-c2ccccc2)nc1Oc1ccccc1Cl,?,5µM*,4.5µM*,-22%,1%,0%
C=CCN(CC=C)Cc1c(C)[nH]c2ccc(C(=O)OCC)cc2c1=O,-2%,-7%,-19%,-5%,28µM*,-4%[38.3 µM]
O=C(Nc1ccc(N2CCOCC2)c(Cl)c1)c1cccnc1,0%,17%,12%,1%,1%,-1%
Cc1ccc(-c2csc(NC(=O)c3ccc(-c4ccccc4)cc3)n2)o1,-1%,?,?,22µM*,-22%,2%
COc1cc(OC)c(/C=C/c2ccc3ccccc3[n+]2[O-])c(OC)c1,.,.,.,.,-3%,1%
COc1ccc(C)cc1NC(=O)Nc1ccc(Br)cn1,0%,5%,10µM*,11%,1%,.
O=C(NC(=S)Nc1ccccc1)c1cc([N+](=O)[O-])ccc1N1CCOCC1,0%,-1%,-13%,8%,-2%,0%
Cc1ccc(NC(=O)Cn2nnc(C(=O)NCc3ccc4c(c3)OCO4)c2N)cc1Cl,4%,.,.,.,1%,?
COc1cccc(-c2nc(-c3ccccn3)no2)c1,-1%,4.5µM*,?,3%,-5%,0%
O=C(c1cc2cc(Cl)cc(Cl)c2oc1=O)N1CCOCC1,-5%,11%,25%,4%,22µM*,3%
Cc1nn(-c2ccccc2)c(C)c1/C=N/NC(=O)c1cc(-c2cccs2)[nH]n1,0%,-28%,32%,-5%,-5%,-1%
CC(=O)n1c(-c2ccccc2)c(CO)c2ccccc21,.,0%,18%,16%,27%,1%
COc1ccc(Cl)cc1C(=O)NNC(=S)NC1CCCCC1,0%,?,0.25µM*,24%,.,1%
O=C(/C=C/c1ccco1)NC(=S)Nc1ccc(C(=O)O)cc1,.,6%,-13%,56µM*,.,1%
COC(=O)[C@@H]1CC[C@H](C)[C@@H](c2ccc(C)cc2)N1C(=O)c1ccc(/C=N\OC[C@@H](C)[C@H](OCc2ccccc2)C(C)C)cc1,2%[10.1 µM],-2%[10 µM],-15%[10 µM],-20%,.,.
COc1ccccc1-n1c(=O)c2c3c(sc2n2c(=S)[nH]nc12)CCC3,0%,-30%,13µM*,-13%,.,-1%
COc1ccc(CNCc2c(C(=O)O)n(Cc3ccc(F)cc3)c3cc(C)ccc23)cc1OC,0%,.,.,.,-1%,-1%
CCOC(=O)N/N=C\C=C\c1ccco1,0%,14%,-7%,45µM*,.,2%
CCOC(=O)C1=C(C)N(C)C(=S)NC1c1cccc(Cl)c1Cl (stereo not drawn),-4%,?,4µM*,12%,-2%,2%
COc1ccc(N=Cc2c(O)c3ccccc3oc2=O)cc1,-1%,4%,-17%,0%,1%,4%
O=C1C(C=NCc2ccccn2)=C(O)c2ccccc21,3%,5µM*,2.5µM*,-11%,-1%,-4%[38.3 µM]
COc1ccc(/C=N/NC(=O)c2ccccc2O)cc1COc1ccccn1,0%,6%,-9%,18%,-4%,1%
